According to PubChem BioAssay (NCI):
Compounds without any hit were thinned out: in the full panel of roughly 83,000, 20% have a hit.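 A percent growth of 40 corresponds to 60% growth inhibition; 0 means no net growth; -100 means all cells died. Active threshold: below 10.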 Activity calls are given as the source filed them.

System: HL-60(TB) leukemia
Test: NCI-60 one-dose screen, 48 h (100 = growth as untreated, 0 = no growth, -100 = all killed)
Details: 10 µM unless noted

| Structure (SMILES) | growth |
| --- | --- |
| O=C(c1ccccc1)C(c1c[nH]c2ccccc12)c1c[nH]c2ccccc12 | 53.8% (inactive) |
| COC[C@@H](CC(C)C)N=C1NC(=O)/C(=C/c2ccc3ncsc3c2)N1 | 1.21% (active) |
| Cc1noc2c(Cc3ccccc3)nn(CC(=O)N/N=C/c3ccc(F)cc3)c(=O)c12 | 93.2% (inactive) |
